Measured values published in PubChem BioAssay (NCATS).
Results filed as inconclusive are left out. The source made the active and inactive calls. The call rests on the fitted dose curve; in most records, active means well fitted activation curve with a large enough effect; inconclusive means small, poorly fitted or top-dose-only effect; inactive means flat fitted curve, though single readings scatter.

These molecules were tested against Cellular tumor antigen p53 (Homo sapiens) (UniProt P04637) (assay: Primary qHTS for small molecule compounds that upregulate eGFP-tagged delta133p53alpha (in C-terminal) cells. (AID 2060324;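 on GFP increase (activation): 0% = DMSO wells and 100% = 57.5 µM 5-azacytidine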)). Details: NCI-H358 delta133p53alpha-eGFP (C-terminal tag), GFP fluorescence imaging, 24 h; series mostly up to 57.5 µM; GFP increase (activation): at the top concentration.
From the text: Assay Development and Screening Technology
National Center for Advancing Translational Sciences (NCATS),
National Institute of Health (NIH), Rockville, Maryland
Cellular senescence (CS) is one of the hallmarks of aging and age-related diseases. Senescent cells are characterized by an irreversible growth arrest, an increase in senescence-associated beta-galactosidase (SA-beta-gal) activity and p16INK4a expression, an activation of the DNA damage response pathways, and the emergence of a senescence-associated secretory phenotype (SASP).
Delta133p53alpha, a human/primate-specific p53 protein isoform, delays or inhibits the induction of CS and SASP in various types of human cells, including progeria-derived fibroblasts, primary normal astrocytes, and CD8+ T lymphocytes. Induction of delta133p53alpha with small molecule compounds may provide therapeutic opportunities for inhibition of senescence/SASP-associated pathologies in progeria syndromes, astrocyte-mediated neuroprotection in neurodegenerative diseases, and possibly prevention and treatment of a wider range of senescence- and aging-associated diseases.
Here we report the development and validation of a cell-based quantitative high throughput screening (qHTS) assay in 1,536-well format. This qHTS assay uses the NCI-H358 cell line with doxycycline-inducible expression of enhanced green fluorescent protein (eGFP)-tagged delta133p53alpha, which allows efficient and highly quantitative measurement of the protein levels.
PROTOCOL TABLE (as described by Inglese J, Shamu CE and Guy RK. 2007)
SEQUENCE No. (e.g., 1, 2, 3, etc.); […] (e.g., Cells, Incubation, Reagent, etc.); VALUE; DESCRIPTION.
1; Cells; 4uL; 800 doxycycline treated cells / well in doxycycline-free media, 1536-well black, clear-bottom low base Aurora microplates.
2; Compounds; 23 nL; Kalypsis pin tool (Wako) equipped with 1536-well pin heads, 5-azacytidine positive control.
3; Incubation; 24 hr; 37C, 5% CO2; 95% relative humidity.
4; Aspiration; 1x; BioTek EL406 washer dispenser (Agilent).
5; Fixing; 3.5% paraformaldehyde, BioTek EL406 washer dispenser (Agilent).
6; Washing; 1x PBS; BioTek EL406 washer dispenser (Agilent).
7; Nuclei staining; 1:1000 dilution of Hoechst 33342 (Thermofisher), BioTek EL406 washer dispenser (Agilent).
8; Incubation; 20 min; in the dark at room temperature.
9; Washing; 2x, 1x PBS (ThermoFisher), BioTek EL406 washer dispenser (Agilent).
10; Reagent; 10 uL; 1x PBS per well, sealed with clear adhesive tape.
11; Detection; Fluorescence, Acumen eX3 laser scanning cytometer (STP Labtech), GFP filters […].
NOTES (numbers refer to sequence numbers above).
1. NCI-H358 cells expressing eGFP-tagged delta133p53alpha were grown in T75 culture flasks and treated with doxycycline for 24h, at 10 ng/ml for eGFP-D133p53a cells (N-terminal cell) and 100 ng/ml for D133p53a-eGFP cells (C-terminal cells). Cells were trypsinized, counted using a Counted 3 Automated Cell Counter (Thermo Fisher), and diluted to a concentration of 200,000 cells/ml. A Multidrop Combi Reagent Dispenser (ThermoFisher) was used to dispense 800 cells/well in […] of doxycycline-free media, into 1536-well black/clear bottom low base plates (AuroraMicroplates).
2. After plating cells, 23 nl of compound library, DMSO vehicle control or positive control (5-azacytidine) were transferred by Pin Tool (Wako). The plate map layout was the same for each plate: (column 1) non-doxycycline treated cells + DMSO vehicle control; (column 2) doxycycline treated cells + DMSO vehicle control baseline; (column 3) doxycycline treated cells + positive control 57.5 uM final concentration 5-azacytidine; (column 4) doxycycline treated cells + serial dilution of 5-azacytidine, 16-point 1:2 titration spanning 1.8 nM to […] final concentration; (columns 5-48) doxycycline treated cells + titration of library compounds.
3. Cells were incubated at 37 °C, 5 % CO2, 95% RH with breathable metal lid for 24h.
4-10. […] […]
Potency means the concentration at half of the fitted maximal effect.

Chain of Cellular tumor antigen p53 (Homo sapiens) (P04637 whole entry, looked up): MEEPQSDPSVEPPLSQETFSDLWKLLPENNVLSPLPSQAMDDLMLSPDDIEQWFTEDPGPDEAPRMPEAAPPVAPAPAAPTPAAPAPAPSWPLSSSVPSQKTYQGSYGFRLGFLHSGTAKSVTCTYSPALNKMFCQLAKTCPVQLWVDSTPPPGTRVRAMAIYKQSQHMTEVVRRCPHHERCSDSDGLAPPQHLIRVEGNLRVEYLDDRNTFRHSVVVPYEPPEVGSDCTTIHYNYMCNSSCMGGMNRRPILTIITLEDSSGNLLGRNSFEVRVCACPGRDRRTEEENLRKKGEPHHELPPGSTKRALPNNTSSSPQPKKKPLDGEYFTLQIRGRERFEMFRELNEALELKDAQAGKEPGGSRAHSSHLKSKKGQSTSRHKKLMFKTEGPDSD

Compound | GFP increase (activation) | Potency
C#CC(N)CCC(=O)O (stereo not given) | -3.15% (inactive) | 
CC(=O)O[C@H]1C[C@@H]2CC[C@@H]3[C@H](CC[C@@]4(C)[C@H]3C[C@H]([N+]3(C)CCCCC3)[C@@H]4OC(C)=O)[C@@]2(C)C[C@@H]1[N+]1(C)CCCCC1 | 6.51% (inactive) | 
O=C1C(SCCO)=C(SCCO)C(=O)c2ccccc21 |  | 8.49 µM (active)
NC1(C(=O)O)CC1 | -2.2% (inactive) | 
O=C1NCc2c1c1c3ccccc3[nH]c1c1[nH]c3ccccc3c21 |  | 30.1 µM (active)
CC(=O)c1ccc2c(c1)N(CCCN(C)C)c1ccccc1S2 | 7.84% (inactive) | 
O=C(O)C1=CCCN(CCON=C(c2ccccc2)c2ccccc2)C1 | -10% (inactive) | 
Oc1cc2c(cc1O)CN(C(=S)NCCc1ccc(Cl)cc1)CCC2 | -2.97% (inactive) | 
Cc1cccc(-c2[nH]ncc2-c2ccc3ncccc3n2)n1 | 6.06% (inactive) | 
NC(=O)c1ccc2[nH]ccc2c1 | 1.53% (inactive) | 
Cn1c(=O)c2[nH]c(-c3ccc(S(=O)(=O)O)cc3)nc2n(C)c1=O | 2.72% (inactive) | 
Brc1cc2c(cc1[C@H]1Nc3ccccc3[C@H]3C=CC[C@H]31)OCO2 | 9.11% (inactive) | 
COC(=O)C1=C(C)NC(C)=C([N+](=O)[O-])C1c1ccccc1C(F)(F)F (stereo not given) | -1.12% (inactive) | 
C=CC1(C)CC(=O)C2(O)C(C)(O1)C(OC(C)=O)C(O)C1C(C)(C)CCC(O)C12C (stereo not given) | 4.21% (inactive) | 
O=c1[nH]ccc2c(O)cccc12 | 3.94% (inactive) | 
Cc1ccccc1/C=C/C1=NCCN1 | 20.7% (inactive) | 
COc1cc2nc(N3CCN(C(=O)C4COc5ccccc5O4)CC3)nc(N)c2cc1OC (stereo not given) | -3.46% (inactive) | 
Nc1cc(Cl)c(NC2=NCCN2)c(Cl)c1 | -4.92% (inactive) | 
Nc1c2c(nc3ccccc13)CCCC2 | 0.254% (inactive) | 
O=C(c1ccc2c(c1)OCCO2)N1CCCCC1 | -3.47% (inactive) | 

Compound | GFP increase (activation) | Potency
C(=C\c1ccccc1)/CN1CCN(C(c2ccccc2)c2ccccc2)CC1 | -0.329% (inactive) | 
NCC(O)C1CCCCCCC1 (stereo not given) | -2.14% (inactive) | 
CCCCNc1c(C(=O)OCC)c(C)nc2c1cnn2CC | -15.1% (inactive) | 
C[C@@H](NCCc1ccc(O)cc1)[C@@H](O)c1ccc(O)cc1 | -1.97% (inactive) | 
COc1cc(OC)cc(-c2cc3cnc(N)nc3nc2NC(=O)NC(C)(C)C)c1 | 17.4% (inactive) | 
Oc1ccc(/C=C/c2cc(O)cc(O)c2)cc1 | 9.65% (inactive) | 
Cc1c(OCC(F)(F)F)ccnc1CS(=O)c1nc2ccccc2[nH]1 (stereo not given) | -8.96% (inactive) | 
N=c1ccn2c(n1)O[C@H]1[C@H](O)[C@@H](CO)O[C@H]12 | -0.0455% (inactive) | 
O=C(Nc1cccc(C(=O)Nc2ccc(S(=O)(=O)O)c3cc(S(=O)(=O)O)cc(S(=O)(=O)O)c23)c1)Nc1cccc(C(=O)Nc2ccc(S(=O)(=O)O)c3cc(S(=O)(=O)O)cc(S(=O)(=O)O)c23)c1 | -7.79% (inactive) | 
OCCN1CCN(CC/C=C2/c3ccccc3Sc3ccc(C(F)(F)F)cc32)CC1 | -5.09% (inactive) | 
c1cc(CN2CCCCC2)cc(OCCCNc2nc3ccccc3s2)c1 | 6.51% (inactive) | 
NC(=O)NO | -5.15% (inactive) | 
O=C(O)C1CN(CCCP(=O)(O)O)CCN1 (stereo not given) | -0.833% (inactive) | 
O=C(O)C1CCCNC1 (stereo not given) | 0.533% (inactive) | 
CN1CCN(C2Cc3ccccc3Sc3ccc(Cl)cc32)CC1 (stereo not given) | 17% (inactive) | 
Clc1ccc(C(c2ccccc2Cl)C(Cl)Cl)cc1 (stereo not given) | -7.68% (inactive) | 
CC(=O)N[C@H](C(=O)O)C(C)(C)SN=O | -11.6% (inactive) | 
NC(N)=NC(N)=Nc1cccc(Cl)c1 | -3.54% (inactive) | 
CCN1CCC[C@H]1CNC(=O)c1cc(S(N)(=O)=O)ccc1OC | 1.91% (inactive) | 
CCCCC1C(=O)N(c2ccccc2)N(c2ccccc2)C1=O | -4.49% (inactive) | 
